Assay results as given in PubChem BioAssay (NCATS).
Records with an inconclusive call do not appear. A call without a number means that no potency is given here. Active and inactive are the calls of the source. Calls come from the whole dose curve; as a rule, active = well fitted inhibition curve with a large enough effect; inconclusive = small, poorly fitted or top-dose-only effect; inactive = no such curve, though single readings can be large or run the other way.

molecular target: Papain (Carica papaya) (UniProt P00784); test: Primary qHTS assay for inhibitors of the protease papain (AID 1645873); conditions: papain Z-FR-AMC cleavage, AMC fluorescence; series mostly up to 49.8 µM;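 note: papain turnover of Z-FR-AMC read as the AMC fluorescence gain over 10 min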
Sequence (P00784 whole entry, looked up): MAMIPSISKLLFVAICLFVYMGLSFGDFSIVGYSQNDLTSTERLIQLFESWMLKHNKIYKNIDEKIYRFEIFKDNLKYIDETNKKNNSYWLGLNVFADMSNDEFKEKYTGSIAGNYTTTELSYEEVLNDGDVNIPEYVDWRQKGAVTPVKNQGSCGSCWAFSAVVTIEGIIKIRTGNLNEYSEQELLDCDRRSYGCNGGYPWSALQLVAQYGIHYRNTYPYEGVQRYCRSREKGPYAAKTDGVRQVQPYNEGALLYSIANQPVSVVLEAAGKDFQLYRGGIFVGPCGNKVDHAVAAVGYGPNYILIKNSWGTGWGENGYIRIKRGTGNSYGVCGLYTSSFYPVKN
Potency is the fitted concentration of half-maximal effect.

Row | SMILES | Potency
1 | CCOC(=O)c1ncn2c1CN(C)C(=O)c1cc(F)ccc1-2 | inactive
2 | Cc1cn([C@H]2C=C[C@@H](CO)O2)c(=O)[nH]c1=O | inactive
3 | CC(C)Cc1ccc(C(C)C(=O)O)cc1 (centres undefined) | inactive
4 | CC(C)(C)C(=O)Oc1ccc(S(=O)(=O)Nc2ccccc2C(=O)NCC(=O)O)cc1 | inactive
5 | O=C1N(c2ccccc2)c2ccccc2C1(Cc1ccncc1)Cc1ccncc1 | inactive
6 | Clc1ccc(C(c2ccccc2Cl)C(Cl)Cl)cc1 (centres undefined) | inactive
7 | COC(=O)Nc1nc2ccc(C(=O)c3cccs3)cc2[nH]1 | inactive
8 | CCC1(C)CC(=O)NC1=O (centres undefined) | inactive
9 | Nc1nnc(-c2cccc(Cl)c2Cl)c(N)n1 | inactive
10 | Clc1ccc2nsnc2c1NC1=NCCN1 | inactive
11 | CC(C)(Oc1ccc(C2CC2(Cl)Cl)cc1)C(=O)O (centres undefined) | inactive
12 | CC[N+](CC)(CC)CCOc1cccc(OCC[N+](CC)(CC)CC)c1OCC[N+](CC)(CC)CC | inactive
13 | COc1ccc2[nH]cc(CCNC(C)=O)c2c1 | inactive
14 | CN1C(C(=O)Nc2ccccn2)=C(O)c2ccccc2S1(=O)=O | inactive
15 | CCN1CCCC1CNC(=O)c1cc(S(=O)(=O)CC)c(N)cc1OC (centres undefined) | inactive
16 | COc1ccc(C2CNC(=O)C2)cc1OC1CCCC1 (centres undefined) | inactive
17 | CC(C)NCC(O)COc1ccc(CCOCC2CC2)cc1 (centres undefined) | inactive

Row | SMILES | Potency
18 | CC[C@@]1(O)C(=O)OCc2c1cc1n(c2=O)Cc2cc3c(CN(C)C)c(O)ccc3nc2-1 | 28.2 µM (active)
19 | Cc1cc(C(C)(C)C)c(O)c(C)c1CC1=NCCN1 | inactive
20 | C[C@H]1c2cccc(O)c2C(O)=C2C(=O)[C@]3(O)C(O)=C(C(N)=O)C(=O)[C@@H](N(C)C)[C@@H]3[C@@H](O)[C@@H]21 | 22.4 µM (active)
21 | Cc1cc(C(C)(C)C)cc(C)c1CC1=NCCN1 | inactive
22 | NS(=O)(=O)c1cc2c(cc1Cl)NCNS2(=O)=O | inactive
23 | CCC1(c2ccccc2)C(=O)NCNC1=O | inactive
24 | C[C@](N)(Cc1ccc(O)c(O)c1)C(=O)O | inactive
25 | NCCCCCC(=O)O | inactive
26 | O=c1[nH]cc(F)c(=O)[nH]1 | inactive
27 | Cn1c(=O)c2[nH]cnc2n(C)c1=O | inactive
28 | Nc1ccn([C@H]2CC[C@@H](CO)O2)c(=O)n1 | inactive
29 | N[C@@H](Cc1c[nH]c2ccc(O)cc12)C(=O)O | inactive
30 | CCc1cccc2c3c([nH]c12)C(CC)(CC(=O)O)OCC3 (centres undefined) | inactive
31 | NC(=O)OCC(COC(N)=O)c1ccccc1 | inactive
32 | CN1CCN2c3ccccc3Cc3ccccc3C2C1 (centres undefined) | inactive
33 | COc1cc2c(c(OC)c1OC)-c1ccc(OC)c(=O)cc1[C@@H](NC(C)=O)CC2 | inactive
34 | O=C(C1CCCCC1)N1CC(=O)N2CCc3ccccc3C2C1 (centres undefined) | inactive
